Assay results published in PubChem BioAssay AID1159580 (chemical genetic matrix, 2015).
Among all 5,500 compounds or so, about 2,000 (36%) were called active. About 18% were inconclusive and are not listed. Rule as the data show it: active = normalized growth mostly below about 0.91 (no sharp cut-off); inconclusive = no clear call, values can overlap the other calls; inactive = mostly above about 0.92. The list shows a part of the results.

Experiment: chemical genetic growth profiling, strain panel (AID 1159580);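 also: tested at 20 µM; growth read once vehicle control cultures reached saturation at 30 °C; 1 = growth at the plate median or of vehicle wells; lower values mean less growth of the strain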
Settings: growth OD

Measured: normalized growth

O=c1cccc2n1C[C@H]1CNCC2C1
inactive: S. cerevisiae deletion strains, locus YJR043C, strain POL32, active compounds read low 1.01 | S. cerevisiae deletion strains, locus YJR066W, strain TOR1, active compounds read low 0.988 | S. cerevisiae deletion strains, locus YKL009W, strain mrt4, active compounds read low 1.02 | S. cerevisiae deletion strains, locus YKL068W, active compounds read low 0.98 | S. cerevisiae deletion strains, locus YKL085W, strain MDH1 (second series), active compounds read low 1 | S. cerevisiae deletion strains, locus YKL085W, strain MDH1, active compounds read low 1 | S. cerevisiae deletion strains, locus YKL160W, strain elf1, active compounds read low 0.984 | S. cerevisiae deletion strains, locus YKR001C, strain vps1, active compounds read low 0.964 | S. cerevisiae deletion strains, locus YKR026C, strain gcn3, active compounds read low 0.994 | S. cerevisiae deletion strains, locus YKR091W, strain srl3, active compounds read low 1.01 | S. cerevisiae deletion strains, locus YLL001W, strain dnm1, active compounds read low 0.95 | S. cerevisiae deletion strains, locus YLL026W, active compounds read low 1.01 | S. cerevisiae deletion strains, locus YLL041C, strain sdh2, active compounds read low 0.998 | S. cerevisiae deletion strains, locus YLR027C, strain aat2, active compounds read low 1 | S. cerevisiae deletion strains, locus YLR039C, strain RIC1, active compounds read low 1.01 | S. cerevisiae deletion strains, locus YLR058C, strain SHM2, active compounds read low 1.01 | S. cerevisiae deletion strains, locus YLR102C, strain apc9, active compounds read low 0.985 | S. cerevisiae deletion strains, locus YLR113W, strain HOG1, active compounds read low 0.979 | S. cerevisiae deletion strains, locus YLR221C, strain rsa3, active compounds read low 0.971 | S. cerevisiae deletion strains, locus YLR258W, strain gsy2, active compounds read low 0.982 | S. cerevisiae deletion strains, locus YLR262C, strain YPT6 (second series), active compounds read low 0.998 | S. cerevisiae deletion strains, locus YLR262C, strain YPT6, active compounds read low 1.01 | S. cerevisiae deletion strains, locus YLR268W, strain sec22, active compounds read low 0.971 | S. cerevisiae deletion strains, locus YLR320W, strain mms22, active compounds read low 0.974 | S. cerevisiae deletion strains, locus YLR330W, strain CHS5, active compounds read low 0.989 | S. cerevisiae deletion strains, locus YLR342W, strain FKS1 (second series), active compounds read low 1.04 | S. cerevisiae deletion strains, locus YLR342W, strain FKS1, active compounds read low 1.01 | S. cerevisiae deletion strains, locus YLR357W, strain rsc2, active compounds read low 1.09 | S. cerevisiae deletion strains, locus YLR370C, strain arc18, active compounds read low 0.99 | S. cerevisiae deletion strains, locus YLR371W, strain rom2, active compounds read low 0.976 | S. cerevisiae deletion strains, locus YLR384C, strain iki3, active compounds read low 1 | S. cerevisiae deletion strains, locus YLR418C, strain cdc73, active compounds read low 1.03 | S. cerevisiae deletion strains, locus YML016C, strain PPZ1, active compounds read low 1.01 | S. cerevisiae deletion strains, locus YML032C, strain rad52, active compounds read low 1.01 | S. cerevisiae deletion strains, locus YML120C, strain ndi1, active compounds read low 0.993 | S. cerevisiae deletion strains, locus YML124C, strain tub3, active compounds read low 0.995 | S. cerevisiae deletion strains, locus YMR058W, strain fet3, active compounds read low 1.01 | S. cerevisiae deletion strains, locus YMR078C, strain ctf18, active compounds read low 0.984 | S. cerevisiae deletion strains, locus YMR125W, strain sto1, active compounds read low 0.992 | S. cerevisiae deletion strains, locus YMR129W, active compounds read low 1 | S. cerevisiae deletion strains, locus YMR205C, strain PFK2, active compounds read low 0.994 | S. cerevisiae deletion strains, locus YMR223W, strain ubp8, active compounds read low 1.01 | S. cerevisiae deletion strains, locus YMR231W, strain pep5, active compounds read low 1.01 | S. cerevisiae deletion strains, locus YMR263W, strain SAP30, active compounds read low 1 | S. cerevisiae deletion strains, locus YMR307W, strain GAS1, active compounds read low 1.07 | S. cerevisiae deletion strains, locus YNL067W, strain RPL9B, active compounds read low 1.01 | S. cerevisiae deletion strains, locus YNL071W, strain lat1, active compounds read low 1.01 | S. cerevisiae deletion strains, locus YNL153C, strain GIM3, active compounds read low 1.03 | S. cerevisiae deletion strains, locus YNL183C, strain NPR1, active compounds read low 0.987 | S. cerevisiae deletion strains, locus YNL209W, strain ssb2, active compounds read low 1.01 | S. cerevisiae deletion strains, locus YNL233W, strain BNI4, active compounds read low 1.03 | S. cerevisiae deletion strains, locus YNL248C, strain rpa49, active compounds read low 1.09 | S. cerevisiae deletion strains, locus YNL250W, strain rad50, active compounds read low 0.929 | S. cerevisiae deletion strains, locus YNL271C, strain bni1, active compounds read low 0.988 | S. cerevisiae deletion strains, locus YNL298W, strain CLA4, active compounds read low 1.01 | S. cerevisiae deletion strains, locus YNL307C, strain MCK1, active compounds read low 0.983 | S. cerevisiae deletion strains, locus YNL322C, strain KRE1 (second series), active compounds read low 1 | S. cerevisiae deletion strains, locus YNR049C, strain mso1, active compounds read low 1 | S. cerevisiae deletion strains, locus YNR052C, strain pop2, active compounds read low 1.01 | S. cerevisiae deletion strains, locus YOL006C, strain TOP1, active compounds read low 1.02 | S. cerevisiae deletion strains, locus YOL012C, strain htz1 1.03 | S. cerevisiae deletion strains, locus YOL147C, strain pex11, active compounds read low 0.998 | S. cerevisiae deletion strains, locus YOR001W, strain rrp6, active compounds read low 0.987 | S. cerevisiae deletion strains, locus YOR061W, strain CKA2, active compounds read low 1.01 | S. cerevisiae deletion strains, locus YOR069W, strain VPS5, active compounds read low 0.999 | S. cerevisiae deletion strains, locus YOR070C, strain gyp1, active compounds read low 0.998 | S. cerevisiae deletion strains, locus YOR080W, strain dia2, active compounds read low 1 | S. cerevisiae deletion strains, locus YOR083W, strain WHI5, active compounds read low 0.991 | S. cerevisiae deletion strains, locus YOR106W, strain vam3, active compounds read low 1.01 | S. cerevisiae deletion strains, locus YOR136W, strain idh2, active compounds read low 0.994 | S. cerevisiae deletion strains, locus YOR144C, strain elg1, active compounds read low 1 | S. cerevisiae deletion strains, locus YOR184W, strain ser1, active compounds read low 0.996 | S. cerevisiae deletion strains, locus YOR231W, strain MKK1, active compounds read low 1.02 | S. cerevisiae deletion strains, locus YOR265W, strain rbl2, active compounds read low 1.01 | S. cerevisiae deletion strains, locus YOR270C, strain vph1, active compounds read low 1.05 | S. cerevisiae deletion strains, locus YOR290C, strain snf2, active compounds read low 0.958 | S. cerevisiae deletion strains, locus YOR316C, strain cot1, active compounds read low 0.994 | S. cerevisiae deletion strains, locus YPL051W, strain arl3, active compounds read low 1 | S. cerevisiae deletion strains, locus YPL078C, strain atp4, active compounds read low 0.997 | S. cerevisiae deletion strains, locus YPL106C, strain sse1, active compounds read low 0.957 | S. cerevisiae deletion strains, locus YPL240C, strain hsp82, active compounds read low 0.993 | S. cerevisiae deletion strains, locus YPL241C, strain CIN2, active compounds read low 1 | S. cerevisiae deletion strains, locus YPL256C, strain CLN2, active compounds read low 1.07 | S. cerevisiae deletion strains, locus YPR119W, strain clb2, active compounds read low 0.981 | S. cerevisiae deletion strains, locus YPR141C, strain kar3, active compounds read low 0.982 | S. cerevisiae deletion strains, locus YPR163C, strain tif3, active compounds read low 0.993 | S. cerevisiae deletion strains, locus YPR167C, strain met16, active compounds read low 0.98 | S. cerevisiae deletion strains, strain wtn01, active compounds read low 0.958 | S. cerevisiae strains, strain wild type, active compounds read low 1.01
